Here are results for 39 compounds from PubChem BioAssay (NCATS).

SMILES strings stand for the structures. Inconclusive results are not listed. A call without a number means that no potency is given here. Calls of active or inactive are those of the source. Unless noted, calls follow the shape of the dose curve; as a rule, active = well fitted curve in the direction sought with a large enough effect; inconclusive = small, poorly fitted or top-dose-only effect, or another doubt; inactive = no such curve, though single readings can be large; an effect the other way counts as inactive or inconclusive. Where a SMILES comes first, the peptide text is derived from it. The star is where a group is joined. AMC = Cc1cc(=O)oc2cc(N*)ccc12; Cbz = O=C(OCc1ccccc1)*; PhAc = O=C(Cc1ccccc1)*

Chain of Calcium and integrin-binding protein 1 (Homo sapiens) (Q99828 whole entry, looked up): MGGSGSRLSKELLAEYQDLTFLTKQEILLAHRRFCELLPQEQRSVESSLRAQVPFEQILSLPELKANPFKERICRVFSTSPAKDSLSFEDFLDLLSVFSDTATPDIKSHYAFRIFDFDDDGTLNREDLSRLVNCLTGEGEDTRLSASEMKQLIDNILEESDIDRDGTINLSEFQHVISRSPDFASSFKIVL
Chain of Cytochrome P450 2C9 (Homo sapiens) (P11712 whole entry, looked up): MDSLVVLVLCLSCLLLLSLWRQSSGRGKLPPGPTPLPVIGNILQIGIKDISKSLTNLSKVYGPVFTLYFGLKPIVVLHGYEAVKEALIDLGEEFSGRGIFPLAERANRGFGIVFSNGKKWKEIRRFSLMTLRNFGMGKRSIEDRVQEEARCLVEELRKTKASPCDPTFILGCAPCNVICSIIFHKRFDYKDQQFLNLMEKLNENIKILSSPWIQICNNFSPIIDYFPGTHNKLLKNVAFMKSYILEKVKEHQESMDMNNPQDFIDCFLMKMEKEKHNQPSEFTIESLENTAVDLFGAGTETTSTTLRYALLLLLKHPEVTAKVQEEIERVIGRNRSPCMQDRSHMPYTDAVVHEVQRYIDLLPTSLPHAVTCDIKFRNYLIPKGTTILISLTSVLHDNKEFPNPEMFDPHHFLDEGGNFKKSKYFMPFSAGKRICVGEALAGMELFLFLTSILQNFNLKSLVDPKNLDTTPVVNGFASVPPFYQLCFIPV

The first test has as its target Calcium and integrin-binding protein 1 (Homo sapiens) (UniProt Q99828). As to the kind of experiment: Primary qHTS for Identification of Calcium Integrin Binding Protein 1 (CIB1) Competitor (AID 1508620).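 Also: GST tagged CIB1 binding a fluorescein labelled alphaIIb integrin peptide tracer; top concentration of the series differs between compounds.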 The conditions noted are these: CIB1-GST / FITC-alphaIIb peptide fluorescence polarization; series mostly up to 57.7 µM. In short, it runs like this: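 Fluorescence polarization competition: CIB1-GST (1 uM final) preincubated with compound 15 min at room temperature, then FITC-labeled alphaIIb peptide (100 nM final) added for another 15 min. Polarization read at Ex 480/Em 540.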
(Quantitative high-throughput screening tests each substance at several concentrations.)
Regarding `CC1(C)CC[C@]2(C(=O)O)CC[C@]3(C)C(=CCC4[C@@]5(C)C[C@H](O)[C@H](O[C@@H]6O[C@H](CO)[C@@H](O)[C@H](O)[C@H]6O)[C@@](C)(CO)C5[C@H](O)C[C@]43C)[C@@H]2C1` (some centres undefined), the Potency entry is “inactive”.
Take `CC1=C[C@H]2[C@@H](CC1=O)[C@H](C)C[C@H](O)[C@H]2C(C)C`: the Potency result was “inactive”.
Turning to `Cc1ccc(Nc2nnc(-c3ccc([N+](=O)[O-])cc3)o2)cc1Cl`, the Potency result is “inactive”.
In the case of `COc1c2c(c(C)c3c1C(=O)OC3)OC1(C)CC(O)C34OC(OC)(CC(O)C3(C)C1C2)OC4(C)C` (centres undefined), the Potency entry is “inactive”.
Consider `COc1c2cc(c(O[C@@H]3O[C@H](CO)[C@@H](O)[C@H](O)[C@H]3O)c1OC)CCCCC(O)CCc1ccc(O)c-2c1` (some centres undefined), for which the Potency entry is “inactive”.
Same read-out and setting: the entry for `C=C(CO)C(=O)O[C@H]1C[C@@]23O[C@@H]2CC/C(=C/[C@H]2OC(=O)C(=C)[C@H]12)CO[C@H]3O` is “inactive”; for `C/C=C/C=C/C1=C2C(=O)C3(C)C4C(C(=O)CC(O)/C=C/C)=C(O1)C1(C)C2C2(C)OC1(O)C4(C)OC23O` (centres undefined) it is “inactive”; for `COC(=O)/C=C/c1ccc(O[C@@H]2O[C@H](CO)[C@@H](O)[C@H](O)[C@H]2O)cc1` it is “inactive”.
On the same count and under the same terms, the entry for `COc1cc(/C=C/C(=O)O[C@H]2[C@@H]3C=CO[C@@H](O[C@@H]4O[C@H](CO)[C@@H](O)[C@H](O)[C@H]4O)[C@@H]3[C@@]3(CO)O[C@@H]23)ccc1O` is “inactive”.
The same measure, in the same setting: to `C=C1CC/C=C(/CO)C(=O)C[C@@H]2[C@@H]1C[C@@]2(C)COC(C)=O` belongs “inactive”; to `CC1=CC(=O)C(=C(C)C)CC2C(C)(O)CCC12O` (centres undefined), “inactive”.
On to `OC[C@H]1O[C@@H](Oc2cc(O)cc(-c3cc4ccc(O[C@@H]5O[C@H](CO)[C@@H](O)[C@H](O)[C@H]5O)cc4o3)c2)[C@H](O)[C@@H](O)[C@@H]1O`, for which the Potency entry was “inactive”.
As to `CC1CCCCCCCc2cc(O)cc(O)c2C(=O)O1` (centres undefined), the Potency entry was “inactive”.
With `CC(=O)OC/C(=C/C(=O)O)CC[C@@H]1C(CO)=CC[C@@H]2C(C)(C)CCC[C@@]12C`, the Potency result was “inactive”.
`CCC(=O)OCC(=O)[C@@]1(OC(=O)CC)[C@@H](C)C[C@H]2[C@@H]3CCC4=CC(=O)C=C[C@]4(C)[C@@]3(F)[C@@H](O)C[C@@]21C`: the Potency entry is “inactive”.
With `Cc1ccc([C@@H]2CC=C(C(=O)O)[C@H](c3ccc(C(C)(C)C)cc3)N2S(=O)(=O)c2ccc(C)cc2)cc1`, the Potency result was “inactive”.
`COc1cc(/C=C/C(=O)OCC2OC(OC3(CO)OC(CO)C(O)C3O)C(O)C(O)C2O)ccc1O` (centres undefined): the Potency result was “inactive”.
Still for that read-out and setting: to `C=C(C(=O)OC)[C@]12O[C@@](C)(CC[C@@]3(O)/C(=C\C)C(=O)O[C@]3(C)C[C@@H]1OC(=O)C(CO)CN1CCCC1C(=O)O)CC2=O` (some centres undefined) belongs “inactive”; to `CC(=O)OC1CC(=O)C2(C)C3CC4=C(OC(C)CC4=O)OC3(C)CCC2C1(C)C` (centres undefined), “inactive”.
With `Cc1cc(=O)oc2cc(NC(=O)[C@H](CCC(=O)O)NC(=O)[C@H](CC(C)C)NC(=O)[C@H](CC(C)C)NC(=O)OCc3ccccc3)ccc12` (Cbz-Leu-Leu-Glu-{AMC}), the Potency result is “inactive”.
Still for that read-out and setting: to `CC1(CO)CC(O)C2(C)CCC3(C)C(=CCC4C5(C=O)CCC(OC6OC(C(=O)O)C(O)C(O)C6OC6OC(C(=O)O)C(O)C(O)C6O)C(C)(C)C5CCC43C)C2C1` (centres undefined) belongs “inactive”; to `CC(=O)c1c(C)cccc1O[C@@H]1O[C@H](CO)[C@@H](O)[C@H](O)[C@H]1O`, “inactive”; to `C/C=C(\C)C(=O)O[C@H]1C=CC(=O)O[C@H]1/C=C/[C@H](O)[C@@H](C)O`, “inactive”.
In the case of `C/C=C1/CC2C(=O)Nc3cc(O)c(OC)cc3C(=O)N2C1` (centres undefined), the Potency result is “inactive”.
For `C/C=C(\C)C(=O)OC1C2(O)CC3=C4CC(=O)OC(c5ccoc5)C4(C)CCC3C(C)(C2=O)C(C(OC(C)=O)C(=O)OC)C1(C)C` (centres undefined), the Potency entry was “inactive”.

In a further test the target is Cytochrome P450 2D6 (Homo sapiens) (UniProt P10635). As to the kind of experiment: Cytochrome P450 family 2 subfamily D member 6 (CYP2D6) small molecule antagonists: luciferase biochemical (cell-free) qHTS assay (AID 1645840; active = well fitted curve in the direction sought with a large enough effect in the repeat runs; an effect the other way counts as inactive or inconclusive; also: nearly all actives have a fitted effect of over 55% in size; also: potency is read from the fitted curve at half-maximal effect). The following applies: P450-Glo CYP2D6 enzyme, luciferin luminescence, 1 h; series mostly up to 57.4 µM. In short, it runs like this: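 P450-Glo luminescent screen: recombinant CYP2D6 enzyme–proluciferin substrate mix preincubated with compound 10 min at room temperature, then NADPH regeneration added for 1 h at room temperature. Detection reagent added for 20 min; luciferin light read as relative luminescence units.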
Chain of Cytochrome P450 2D6 (Homo sapiens) (P10635 whole entry, looked up): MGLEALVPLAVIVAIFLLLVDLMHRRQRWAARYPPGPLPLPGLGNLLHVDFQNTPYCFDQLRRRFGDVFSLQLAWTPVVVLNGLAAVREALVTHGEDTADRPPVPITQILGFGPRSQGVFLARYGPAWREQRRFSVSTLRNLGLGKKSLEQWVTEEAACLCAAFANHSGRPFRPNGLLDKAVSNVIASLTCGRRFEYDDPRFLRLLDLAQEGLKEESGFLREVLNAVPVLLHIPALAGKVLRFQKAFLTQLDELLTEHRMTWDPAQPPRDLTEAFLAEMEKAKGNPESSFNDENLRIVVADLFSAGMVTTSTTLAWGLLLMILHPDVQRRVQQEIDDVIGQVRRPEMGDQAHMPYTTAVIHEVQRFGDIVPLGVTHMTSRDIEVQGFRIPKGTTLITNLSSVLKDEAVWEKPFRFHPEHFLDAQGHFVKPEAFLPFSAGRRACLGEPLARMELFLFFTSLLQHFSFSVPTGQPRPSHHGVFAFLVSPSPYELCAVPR
As to `O=C(O)CC1CCC(c2ccc(NC(=O)c3nnc(Nc4ccc(F)c(F)c4)o3)cc2)CC1` (centres undefined), the Potency result was “inactive”.
Consider `Nc1ncnc2c1ncn2[C@H]1O[C@@H](C(=O)N2CCN(CC(=O)Nc3cccc4c3CNC4=O)CC2)[C@H](O)[C@@H]1O`, for which the Potency entry was “inactive”.
Still for that read-out and setting: the entry for `CCOC(=O)CNC(=O)[C@@H]1CCCN1C(=O)Cc1ccccc1` (PhAc-Pro-Gly-OEt) is “inactive”; for `O=[N+]([O-])c1cc(Cl)ccc1S(=O)(=O)N1CCN(Cc2ccccc2)CC1` it is 0.756 µM (active).
The same measure, in the same setting: to `Oc1ccc2c(-c3c(-c4ccccn4)nn4c3CCC4)ccnc2c1` belongs “inactive”.
The same measure, in the same setting: to `CCCc1[nH]nc2c1C(c1cc(Cl)cc(Cl)c1O)C(C#N)=C(N)O2` (centres undefined) belongs 2.13 µM (active); to `CCOc1ccc(-c2cc(NC(=O)c3c(F)cccc3F)c(C(=O)O)s2)cc1`, 7.56 µM (active); to `Cc1ccccc1NC(=O)Nc1ccc(CN2C(=O)N([C@@H](CC(C)C)C(=O)N[C@@H](CC(=O)O)c3ccccc3)C(=O)C2(C)C)cc1`, “inactive”.
As for `N[C@@H](CC(=O)Nc1ccc(Oc2cc(F)c(F)cc2Br)cc1)C(=O)O`, the Potency result is “inactive”.

The target in a further test is Cytochrome P450 2C9 (Homo sapiens) (UniProt P11712). Nature of the test: Cytochrome P450 family 2 subfamily C member 9 (CYP2C9) small molecule antagonists: luciferase biochemical (cell-free) qHTS assay (AID 1645842; active = well fitted curve in the direction sought with a large enough effect in the repeat runs; an effect the other way counts as inactive or inconclusive; also: nearly all actives have a fitted effect of over 55% in size; also: potency is read from the fitted curve at half-maximal effect). The following applies: P450-Glo CYP2C9 enzyme assay, luciferin luminescence; series mostly up to 57.4 µM. An outline of the steps:
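Luminescence, after 20 min with luciferin detection reagent, reflected CYP2C9 turnover during a 1 h NADPH-driven reaction at 37C. Enzyme-substrate mix contained 0.4% bovine serum albumin and was preincubated with compound 10 min at room temperature.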
On to `O=C(O)CC1CCC(c2ccc(NC(=O)c3nnc(Nc4ccc(F)c(F)c4)o3)cc2)CC1` (centres undefined), for which the Potency result is “inactive”.
`COc1cc(Nc2ccc([N+](=O)[O-])cc2C(=O)O)cc2ccccc12`: the Potency was 6.74 µM (active).
Turning to `Nc1ncnc2c1ncn2[C@H]1O[C@@H](C(=O)N2CCN(CC(=O)Nc3cccc4c3CNC4=O)CC2)[C@H](O)[C@@H]1O`, the Potency result was “inactive”.
The same measure, in the same setting: the figure for `CS(=O)(=O)c1ccccc1N1CCN(c2nc3c(c(=O)[nH]2)CSCC3)CC1` is 8.49 µM (active); for `COc1ccc(S(=O)(=O)Nc2nc(-c3cccc([N+](=O)[O-])c3)cs2)cc1OC` it is 4.25 µM (active); for `COc1cn(-c2ccc(-n3cccn3)cc2F)nc(-c2ccnn2-c2ccccc2)c1=O` it is 15.1 µM (active).
On the same count and under the same terms, the entry for `O=[N+]([O-])c1cc(Cl)ccc1S(=O)(=O)N1CCN(Cc2ccccc2)CC1` is “inactive”; for `Oc1ccc2c(-c3c(-c4ccccn4)nn4c3CCC4)ccnc2c1` it is “inactive”.
Consider `CCNC(=O)OC1CCN(c2nncc3cc(OC)c(OC)cc23)CC1`, for which the Potency is 15.1 µM (active).
In the case of `CCCc1[nH]nc2c1C(c1cc(Cl)cc(Cl)c1O)C(C#N)=C(N)O2` (centres undefined), the Potency is 12 µM (active).
